Assay outcomes as filed in PubChem.
KinaseGlo FLuc: blocks Kinase-Glo luciferase, a counter-screen artifact. Q27757. Kinase-Glo luciferase, ATP luminescence, 8 min. Potency, µM (top dose mostly 38.3 µM), inactives show at the top dose activity change, negative = inhibition, actives largely listed as inhibitors. 200,000 tested, 0.28% active. AID 1379; also: % is scaled to controls: 0 for no effect and ±100 for the full control effect; nearly all actives have a fitted effect of over 60% in size
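Compounds were added to a substrate mix at pH 7.2 (50 mM imidazole, 10 uM ATP, within the enzyme's linear range), followed by Kinase-Glo detection reagent; luminescence was measured after 8 minutes at ambient temperature.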
SMN2 splice enh: enhancers of SMN2 splice variant expression. Potency, µM (top dose mostly 46.1 µM), inactives show at the top dose activity change, positive = activation, hits mostly activators. HEK293 SMN2-luciferase splicing reporter, luminescence, 30-36 h. 210,000 tested, 2.8% active. AID 1458; also: % of control where 0% means no effect; nearly all actives have a fitted effect of over 55% in size
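HEK293 cells carry an SMN2 minigene-luciferase reporter in which exon 7 inclusion puts luciferase in frame. Cells were seeded at 2000 cells/well, attached for 10-12 hours, then exposed to compounds for 30-36 hours at 37C before ONE-Glo luminescence.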
ELG1 genotoxic: induces genotoxicity in HEK293T cells with luciferase-tagged ELG1; 330,000 tested, 1.3% active; Potency, µM (top dose mostly 46 µM), without a hit: at the top dose activity change, positive = activation, actives largely listed as activators; HEK293T ELG1-luciferase reporter, luminescence, 16 h; AID 504466; also: % of control where 0% means no effect; nearly all actives have a fitted effect of over 60% in size
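HEK293T cells expressing luciferase-tagged ELG1 were exposed to compound or DMSO vehicle for 16 hr at 37 °C and 5% CO2. Luciferase activity was then measured with ONE-Glo after 30 min at room temperature.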
NPC1 prom act: activates the NPC1 promoter; Huh7 NPC1 promoter luciferase reporter, 24 h; Potency, µM (titrated, usually from 9.22 µM), for the others: at the highest dose activation, usual class: activators; 320,000 tested, 2.4% active; also: % of control where 0% means no effect; nearly all actives have a fitted effect of over 60% in size
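Luminescence read-out of NPC1 promoter-driven luciferase in stably transfected Huh7 cells; compounds delivered in DMSO and left 24 h at 37C, 5% CO2, qHTS titration format.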
FLuc modulator: counter-screen for miR-21 project: firefly luciferase inhibitors or activators | P08659 | 360,000 tested, 6.9% active | AID 588342 | purified FLuc, Km substrates, luminescence inhibition | Potency, µM (series often up to 57.5 µM), for inactives: at the highest dose activity change, negative = inhibition, hits mostly inhibitors;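 also: plate controls were vehicle for no effect and reference inhibitor for full effect; nearly all actives have a fitted effect of over 55% in size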
Target sequence (P08659 whole entry, looked up): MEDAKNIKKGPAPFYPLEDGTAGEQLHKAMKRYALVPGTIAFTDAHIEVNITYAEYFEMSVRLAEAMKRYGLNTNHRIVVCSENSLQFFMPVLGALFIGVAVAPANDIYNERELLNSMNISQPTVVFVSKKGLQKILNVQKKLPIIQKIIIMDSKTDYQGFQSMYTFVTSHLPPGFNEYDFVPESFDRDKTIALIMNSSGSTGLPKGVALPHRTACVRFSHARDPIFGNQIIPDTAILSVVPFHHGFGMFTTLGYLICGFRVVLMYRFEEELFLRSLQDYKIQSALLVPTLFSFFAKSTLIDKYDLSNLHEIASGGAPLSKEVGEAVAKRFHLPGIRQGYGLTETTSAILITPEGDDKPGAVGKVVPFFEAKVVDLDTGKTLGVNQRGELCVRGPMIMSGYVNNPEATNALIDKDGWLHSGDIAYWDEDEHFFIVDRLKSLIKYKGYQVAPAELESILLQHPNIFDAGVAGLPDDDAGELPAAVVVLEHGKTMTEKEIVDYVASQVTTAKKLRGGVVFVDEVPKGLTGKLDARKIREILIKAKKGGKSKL
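Purified P. pyralis luciferase, 10 nM final, with Km-level 10 uM D-luciferin and 10 uM ATP in 50 mM Tris acetate pH 7.5, 10 mM Mg acetate, 0.01% Tween-20, 0.05% BSA; 6-point qHTS titration about 60 µM downward; luminescence read.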
Rab9 prom act: activators of Rab9 promoter; AID 485297; Huh7 Rab9 promoter-luciferase reporter, luminescence, 24 h; Potency, µM (top dose mostly 9.22 µM), inactives show top-dose activation, negative = inhibition, actives largely listed as activators; 320,000 tested, 2.8% active; also: % of control where 0% means no effect; nearly all actives have a fitted effect of over 60% in size
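Measured in stably transfected Huh7 cells bearing a Rab9 promoter–luciferase construct: 24 h compound treatment at 37 °C, followed by luminescence detection.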
The depositor's hits bear a star; ? = inconclusive; . = no result shown; [ ] = another dose, or the depositor's remark. Rows were chosen to be rich in hits. Some 7.5% of all compounds tested hit in one or more screens of this group. Calls follow the shape of the dose curve; as a rule, active = well fitted curve in the direction sought with a large enough effect; inconclusive = small, poorly fitted or top-dose-only effect, or another doubt; inactive = no such curve, though single readings can be large; an effect the other way counts as inactive or inconclusive. Potency is read from the fitted curve at half-maximal effect.

SMILES | KinaseGlo FLuc | SMN2 splice enh | ELG1 genotoxic | NPC1 prom act | FLuc modulator | Rab9 prom act
COC(=O)N/N=C/c1ccc(-c2cccc(Cl)c2)o1 | 1% | 7% | -1% | 7% | ? | 13%
Cc1nn(-c2ccccc2)c(Cl)c1/C=N/NC(=O)CNC(=O)c1ccccc1Cl | 0% | 4% | -3% | 6% | 19µM* | 7%
O=C(N/N=C/C1CCCCC1)c1ccccn1 | -16% | 20% | ? | -6% | 13µM* | -1%
Cc1ccc(-c2cc(N)n(-c3ccc(F)cc3)n2)cc1 | -5% | 13µM* | 23µM* | ? | 9.5µM* | 3.5µM*
COCCCNC(=O)C1CCN(c2cc(C)nc3c(-c4ccc(OC)c(OC)c4)c(C)nn23)CC1 | . | -3% | . | . | 0% | .
O=C(O)Cc1sc(N/N=C\c2ccncc2)nc1-c1ccccc1 | . | . | -1% | -5% | 15µM* | -5%
CCOc1ccc(N(C)c2ccc(/C=C3/SC(=S)NC3=O)cc2)cc1 | . | . | -2% | 0% | ? | -4%
Nc1ccc(C(=O)OCC(=O)c2cccc([N+](=O)[O-])c2)cc1 | -8% | -4% | 9% | 2% | 24µM* | 12%
COc1cc(NC(=O)c2cc(-c3ccccc3O)no2)cc(OC)c1OC | . | . | . | . | -14% | .
O=C(c1cccc(Cl)c1)N1CCN(c2ncnc3c2cnn3-c2ccccc2)CC1 | -1% | -37% | -7% | -5% | -15% | -17%
O=C(Nc1nc(-c2nc3ccccc3s2)cs1)c1ccco1 | -1% | 22µM* | ? | ? | ? | ?
CN1CCN(C(=O)c2cnn(-c3cccc(Cl)c3)c2C2CCN(C(=O)OC(C)(C)C)CC2)CC1 | . | . | . | . | 5% | .
CCOc1ccc(NC(=O)c2ccc(-c3csc(C)n3)cc2)cc1 | . | . | -12% | 0% | -3% | -5%
Cc1sc2nc(-c3ccncc3)[nH]c(=O)c2c1-c1ccccc1 | 1% | -5% | 6% | 1% | -14% | -12%
C[C@H](CO)NC(=O)[C@H]1C[C@@H]1[C@H](NP(=O)(c1ccccc1)c1ccccc1)c1ccccc1 | 0% | -16% | . | . | . | .
Cc1c(C)c2ccc(OCC(=O)Nc3ccccn3)cc2oc1=O | . | . | 0.46µM* | 0.89µM* | 0.34µM* | 3.5µM*
O=[N+]([O-])c1ccc(-c2nc(Nc3cccc(O)c3)c3ccccc3n2)cc1 | . | . | -14% | -4% | -4% | -4%[1.84 µM]
COC(=O)c1ccc(C(NC(=O)OCc2ccccc2)/C(=C/[C@@H](C)C(=O)N[C@@H](CO)Cc2ccccc2)c2cccnc2)cc1 (stereo not given in full) | 2% | -3% | . | . | . | .
CC(=O)Nc1nccc(-c2cc(-c3ccccc3)no2)n1 | . | . | ? | 3.5µM* | ? | 2.2µM*
Cc1ccc(C=Nc2ccccc2C#N)s1 | -21% | 3% | 9% | 0% | 1.3µM* | 0%
Cc1cc(C)c(NC(=O)CN2C(=O)CCSc3ccc(S(=O)(=O)N4CCCC4)cc32)c(C)c1 | . | . | . | . | 1% | .
O=C(N/N=C/C1CCCCC1)c1cc(Cl)ccc1O | 0% | -11% | 3% | -4% | 12µM* | -7%
Cc1cc(C(=O)CSc2ccc(F)cc2)cc(C)c1O | . | . | ? | 12% | 19µM* | 17%
Cc1ccc2c(c1)cc1c(=O)n(Cc3ccccc3Cl)nc(C)n12 | . | 14% | . | . | 2% | .
Cc1ccccc1C(=O)N(Cc1ccc(N(C)C)cc1)Cc1ccco1 | . | 3% | . | . | -3% | .
SMILES | KinaseGlo FLuc | SMN2 splice enh | ELG1 genotoxic | NPC1 prom act | FLuc modulator | Rab9 prom act
CCOC(=O)c1cnc2c(-c3ccc(Cl)cc3)cnn2c1C | 0% | 11µM* | 2.6µM* | 1.8µM* | 0.6µM* | 0.89µM*
O=C1Nc2ccccc2S/C1=C/Nc1cccc(Cl)c1 | -9% | -3% | ? | ? | 8.5µM* | 4.5µM*
COc1ccc(NC(=S)Nc2ccc(N)c([N+](=O)[O-])c2)cc1 | -4% | 16µM* | ? | 9% | ? | 12%
COC(=O)c1sccc1NC(=O)Nc1ccc(F)cc1F | . | . | 4% | -3% | 21µM* | 2%
O=C(Nc1nc2c(s1)COc1ccccc1-2)c1cccs1 | 0% | -18% | 0% | 16% | 13µM* | 10%
Cc1ccc(NC(=O)c2ccc3c(c2)OCCO3)cc1 | -11% | 0.71µM* | ? | 0.32µM* | 0.54µM* | 0.1µM*
